From PubChem
TDP-43 yeast inh = TDP-43 toxicity inhibition in yeast; TDP-43 expressing yeast growth rescue, BacTiter-Glo, 24 h; Potency, µM (highest dose often 46.1 µM), actives largely listed as activators; hit rate 1.8% among 410,000; further: nearly all actives have a fitted effect of over 50% in size
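Luminescence from BacTiter-Glo reports growth of TDP-43-expressing yeast after 24 hr at 30 deg C with compound. Cells were raffinose-pregrown to mid-log, then seeded in galactose medium at OD600=0.02.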
aSyn yeast inh = inhibitors of alpha-synuclein toxicity in yeast | Potency, µM (highest dose often 46.1 µM), hits mostly activators | hit rate 0.14% among 370,000 | Yeast expressing alpha-synuclein, growth rescue, BacTiter-Glo, 24 h | AID 652106; further: nearly all actives have a fitted effect of over 65% in size
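Rescue of yeast growth: cells expressing toxic alpha-synuclein, induced in galactose at OD600 0.02, incubated with compound 24 h at 30 C. ATP luminescence quantified growth; inhibitors of toxicity appear as activators.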
FUS suppressor = FUS proteinopathy suppression in yeast | S. cerevisiae FUS-expressing, growth rescue, OD600, 24 h | Potency, µM (series often up to 76.6 µM), actives largely listed as activators | hit rate 0.24% among 390,000 | AID 1347120; further: nearly all actives have a fitted effect of over 55% in size
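Read-out: OD at 600 nm after 24hr at 30C, reporting rescue of FUS-induced yeast toxicity. Cells at OD 0.005 in galactose (2%) minimal medium; compounds tested in a dilution series; CP55940 titration from 92uM final as control.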
Abeta yeast res = restores growth of yeast expressing A-beta42 peptide; Potency, µM (top dose mostly 46.1 µM), actives largely listed as activators; hit rate 0.063% among 410,000; yeast expressing A-beta42, growth rescue, OD600, 48 h; response scale: 0% DMSO, 100% iron-clioquinol control; AID 1347071; further: nearly all actives have a fitted effect of over 55% in size
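Yeast growth medium received pinned compounds, then yeast cells expressing toxic A-beta were added; plates incubated at 30 C for 48 hr. Growth read as absorbance at 600 nm, normalized to DMSO and equimolar FeCl3 plus clioquinol controls.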
Large screens that a line does not name were inactive; ! = not confirmed by another sample. Only some compounds are listed: those with a hit (about 2.1% of all), similar ones and a draw of the others. The call rests on the fitted dose curve; in most records, active means well fitted curve in the direction sought with a large enough effect; inconclusive means small, poorly fitted or top-dose-only effect, or another doubt; inactive means no such curve, though single readings can be large; an effect the other way counts as inactive or inconclusive.

CCc1ccc(C(=O)CC2(O)C(=O)N(CCc3ccccc3)c3ccc(Cl)cc32)cc1 (configuration not stated)	TDP-43 yeast inh inconclusive, FUS suppressor inconclusive (no result: aSyn yeast inh)
Cc1ccc(NC(=O)c2c(C)nn(-c3ccccc3)c2Cl)cc1	TDP-43 yeast inh 13µM
COc1c(S(=O)(=O)N2CCN(C(=O)c3ccco3)CC2)ccc(Cl)c1Cl	TDP-43 yeast inh 12.6µM
Nc1cc2c(cc1Cl)-c1ccc(Cl)cc1C2	TDP-43 yeast inh 25µM
COc1ccc(Cl)cc1NC(=O)C1CCCN(c2ncnc3c2nc2n3CCCCC2)C1 (configuration not stated)	TDP-43 yeast inh 14.1µM
NC(=NCCc1c[nH]c2ccccc12)NC(=O)OCc1ccccc1	none (no result: TDP-43 yeast inh, aSyn yeast inh, Abeta yeast res)
Clc1ccc(Nc2nc(-c3cccnc3)cs2)cc1	none
Cc1cccc(C)c1NC(=S)N(Cc1ccccc1)Cc1cccs1	TDP-43 yeast inh 35µM
Cc1ccc(N=c2ssnc2Cl)cc1	none
COc1ccc2[nH]cc(CCN=C(NC(=O)c3ccccc3C)Nc3nc(C)cc(C)n3)c2c1	none
O=C(CCn1c(=O)oc2ccccc21)N(Cc1ccccc1)c1ccccc1	TDP-43 yeast inh 22.4µM
CCN(C(=O)C1CCCN(c2ncnc3c2nc2n3CCCCC2)C1)c1cccc(Cl)c1 (configuration not stated)	TDP-43 yeast inh 25.1µM, FUS suppressor inconclusive
CC1CCN(S(=O)(=O)c2ccc3c(ccc(=O)n3CC(=O)NCc3ccccc3)c2)CC1	none (no result: aSyn yeast inh)
Cc1ccccc1Cn1ccc(-c2ccc3c(c2)OCO3)n1	TDP-43 yeast inh 17.8µM
O=C(NCc1ccccn1)Nc1ccc(Br)cc1Cl	none
Cc1ccccc1C(=O)N1CCc2c([nH]c3ccccc23)C1C(F)(F)F (configuration not stated)	TDP-43 yeast inh 22µM
O=C(Nc1ccc(Cl)cc1)c1ccc2ncsc2c1	none
O=C(Nc1ccccc1)C1Cc2c(-c3ccco3)ccnc2O1 (configuration not stated)	TDP-43 yeast inh 25.1µM, aSyn yeast inh inconclusive
CCCSc1nnc(-c2ccco2)n1C	none (no result: TDP-43 yeast inh, aSyn yeast inh, Abeta yeast res)
CN(/N=C/c1ccccc1Cl)c1ncc(Cl)cc1C(F)(F)F	none
O=C(COC(=O)/C=C/c1ccccc1)Nc1cccnc1Cl	none
Cn1ncc(Cl)c1C(=O)NC1C2CC3CC(C2)CC1C3 (configuration not stated)	TDP-43 yeast inh inconclusive
COc1ccc(N2CCN(C(=O)COc3cccc4ccccc34)CC2)cc1	TDP-43 yeast inh 13µM (no result: FUS suppressor)
CCOc1ccccc1CNC(=O)c1cnc2sc(N3CCOCC3)nn2c1=O	TDP-43 yeast inh inconclusive (no result: aSyn yeast inh)
CC12CCC(=O)C=C1CCC1C2C(O)CC2(C)C(c3csc(N)n3)CCC12 (configuration not stated)	FUS suppressor inconclusive
COc1ccc(Cn2c(C(=O)O)c(CNC3CCCCCC3)c3ccc(OC)cc32)cc1	FUS suppressor inconclusive (no result: aSyn yeast inh)
CCCN(C(=O)COc1cc(=O)n(CC)c2ccccc12)c1ccc(C(C)C)cc1	TDP-43 yeast inh 22µM, FUS suppressor inconclusive (no result: aSyn yeast inh)
Cc1ccc(-n2c(SCC(=O)c3ccc(O)c(O)c3)nnc2-c2ccccc2)cc1	FUS suppressor 7.9µM (no result: TDP-43 yeast inh, aSyn yeast inh, Abeta yeast res)
Cc1ccc(C(=O)NC2CCc3ccccc3C2=O)cc1 (configuration not stated)	TDP-43 yeast inh 14µM
N.N.N.N.N.N.N.N.N.N.N.N.N.N.O.O.[Ru+4].[Ru+5].[Ru+5]	none (no result: TDP-43 yeast inh, FUS suppressor, Abeta yeast res)
O=C(CCn1c(=O)oc2ccccc21)Nc1nc2ccccc2s1	TDP-43 yeast inh 28µM
CCOC(=O)c1ccc(NS(=O)(=O)c2ccc3c(c2)CCN3C(=O)CC)cc1	none (no result: aSyn yeast inh)
COc1cc(C2Oc3ccccc3C=C2[N+](=O)[O-])cc(OC)c1OC (configuration not stated)	TDP-43 yeast inh 5µM, aSyn yeast inh inconclusive
O=C1CCC(=O)N1c1ccc(NCc2ccccc2Cl)c([N+](=O)[O-])c1	TDP-43 yeast inh 22µM
O=C(c1cccs1)n1cc(C(=S)N2CCOCC2)c2ccccc21	TDP-43 yeast inh 20µM (no result: aSyn yeast inh)
COc1cc(NC(=O)c2nnn(CC(=O)Nc3ccccc3)c2N)cc(OC)c1	none (no result: aSyn yeast inh)
CC(C)COc1ccc(C(=O)NCC2(N3CCN(C)CC3)CCCCC2)cc1	none (no result: aSyn yeast inh)
COc1cc(OC)cc(-c2nnc(SCC(=O)N3CCC(C)CC3)o2)c1	TDP-43 yeast inh inconclusive (no result: aSyn yeast inh)
O=C(CSc1nc2cc(Cl)ccc2s1)NCC1CCCO1 (configuration not stated)	TDP-43 yeast inh 20µM
Cc1nc(COc2ccccc2Cl)sc1-c1ccnc(N)n1	TDP-43 yeast inh 11.2µM
O=C(c1ccc(F)cc1F)N1CCCC(c2nc(-c3ccc(F)cc3)no2)C1 (configuration not stated)	none
Cc1ccc(C)c(CSc2nnc3[nH]c(=O)cc(-c4ccccc4)n23)c1	none (no result: aSyn yeast inh)
Cc1cccc(C)c1NC(=O)CN(Cc1ccc(Br)cc1)S(=O)(=O)c1ccccc1	none (no result: aSyn yeast inh)
COc1cccc(/C(C)=N/NS(=O)(=O)c2ccc(Cl)cc2)c1	none
Cc1ccc(C)c(NC(=O)CSc2ncc3c(n2)-c2ccc(Cl)cc2N(C)S3(=O)=O)c1	none (no result: aSyn yeast inh)
COCCCNC(=O)c1cccc2c(-c3ccc(OC)cc3C)coc12	TDP-43 yeast inh inconclusive
O=C1C(=Cc2ccco2)C(=O)c2ccccc21	TDP-43 yeast inh 22µM (no result: FUS suppressor)
COCCCNc1ncnc2c1cnn2-c1ccc(C)cc1C	TDP-43 yeast inh inconclusive
Fc1cccc(Cn2ccc(-c3ccc4c(c3)OCO4)n2)c1	TDP-43 yeast inh 12.6µM
CCOC(=O)/C=C/C(=O)Nc1ccc(Oc2ccccc2)cc1	TDP-43 yeast inh 18µM
Cc1nc2c(c(C)nn2C(C)(C)C)c(C)c1CCC(=O)Nc1ccc(Br)cc1Br	none (no result: aSyn yeast inh)
COc1ccc([C@H]2CC(=O)C=C(c3cccc(OC)c3OC)C2)cc1OC	TDP-43 yeast inh 22µM, Abeta yeast res inconclusive
CC1=C(C(=O)Nc2ccc([N+](=O)[O-])cc2)C(c2cccc(C(F)(F)F)c2)NC(=S)N1c1ccccc1 (configuration not stated)	FUS suppressor 10µM
CCc1cc2c(SCC(=O)NC3CC3)ncnc2s1	none (no result: FUS suppressor)
O=C(NCc1ccccc1F)c1ccc2c(c1)OCCO2	TDP-43 yeast inh 14µM, Abeta yeast res inconclusive
COc1cc(C(=O)ONC(=O)c2ccc(OC(F)F)cc2)cc(OC)c1OC	TDP-43 yeast inh 8.91µM, Abeta yeast res inconclusive
O=[N+]([O-])c1ccc(-c2ccc(/C=N/Nc3nc(N4CCCCC4)nc(N4CCCCC4)n3)o2)cc1	TDP-43 yeast inh 14.1µM
C(=C\c1ccc2ccccc2n1)/c1cccnc1	none (no result: TDP-43 yeast inh, FUS suppressor, Abeta yeast res)
Cc1cccc(N2C(=O)CS(=O)(=O)C23C(=O)N(C)c2ccccc23)c1 (configuration not stated)	none
